# Values joined by “and” are separate entries in the source; they are usually repeats but may differ in a detail not shown here. Equal entries are not always repeated. The whole screen tested about 220,000 compounds, of which about 2,000 (0.91%) were called active. Roughly 2% stayed inconclusive and do not appear here. Cut-off read from the data, not from the text of the source: inconclusive = inhibition above about 80% without an active follow-up result; inactive = below that; test concentration not stated here. These entries were drawn from the full list. Results with a measured potency or affinity are listed apart.
# Assay: M. tuberculosis H37Rv growth inhibitors, H37Rv strain (AID 1626);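 note: bacteria incubated seven days before Alamar blue readout; 0% = bacteria only wells and 100% = bacteria with antibiotic wells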
# Details: stronger effect = higher value, concentration not given here
row,SMILES,inhibition
1,O=C(Nc1ccc2oc(-c3ccccc3Cl)nc2c1)c1ncn[nH]1,6.26% (inactive)
2,Cc1[nH]nc(NNC(=O)c2ccccc2)c1[N+](=O)[O-],-6.74% (inactive)
3,O=C1NC(=O)N(c2ccccc2)C(=O)/C1=C/C=C/c1ccco1,-5.19% (inactive)
4,O=C1NC(=O)N(c2ccccc2)C(=O)/C1=C\C=C\c1ccccc1,-3.04% (inactive)
5,CN1C(=O)OC2(C)CCc3ccccc3C12C (stereo unspecified),-7.1% (inactive)
6,CC(C)Nc1nc(NC(C)C)nc(Nn2cnnc2)n1,-7.25% (inactive)
7,Cc1cc(C)n(-c2nc(N(C)C)nc(N(C)C)n2)n1,-2.29% (inactive)
8,Cc1cc(C)n(-c2nc(C)nc(N)n2)n1,-4.82% (inactive)
9,CNc1nc(C)nc(-n2nc(C)cc2C)n1,6.41% (inactive)
10,Cc1cc(C)n(-c2nc(Nc3ccccc3)nc(-n3nc(C)cc3C)n2)n1,-2.93% (inactive)
11,Cc1ccccc1Nc1nc(N)nc(CCl)n1,77.4% (inactive)
12,CC(=O)c1nnn(-c2nc(N)nc(N(c3ccccc3)c3ccccc3)n2)c1C,3% (inactive)
13,Cc1cc(NCCO)nc(-n2nc(C)cc2C)n1,8.23% (inactive)
14,CCC1CCc2c(sc(NC(=O)C3c4ccccc4Oc4ccccc43)c2C(N)=O)C1 (stereo unspecified),5.29% (inactive)
15,O=C(NC(=S)NCC1CCCO1)c1ccc(Cl)cc1 (stereo unspecified),2.47% (inactive)
16,O=C(NCc1ccccc1)c1onc(CSc2ccccc2)c1C(=O)NCC1CC1,-10.4% (inactive)
17,CC(C)c1nnc(NC(=O)CSc2nnc(-c3ccco3)o2)s1,-0.02% (inactive)
18,O=C(Cn1c(=O)n(-c2ccccc2)c(=O)c2sccc21)NCc1ccccc1,-8% (inactive)
19,CN(C)S(=O)(=O)c1cccc(C(=O)NCC2CCCO2)c1 (stereo unspecified),4.28% (inactive)
20,CC(=O)c1c(C)[nH]c(C(=O)NCc2cccc(Cl)c2)c1C,-6.84% (inactive)
21,Cc1nnc(Sc2cc(C(=O)NCc3ccco3)c3ccccc3n2)s1,0.09% (inactive)
22,CC(C)Nc1nc(-c2ccccc2)nc(-n2ccnc2)n1,8.64% (inactive)
23,Cc1cc(C)n(-c2nnc(NC(C)(C)C)nn2)n1,-8.78% (inactive)
24,Cc1cc(C)n(-c2nnc(NCc3ccc(Cl)cc3)nn2)n1,8.99% (inactive)

row,SMILES,inhibition
1,CCCCNc1nc(-c2ccccc2)nc(-n2ccnc2)n1,1.24% (inactive)
2,Cc1sc2nc(CN3CCCC3)nc(N3CCN(C(=O)c4ccco4)CC3)c2c1C,-1.07% (inactive)
3,Cc1ccccc1CC1(CO)CCCN(Cc2ccc(C#CC(C)(C)O)cc2)C1 (stereo unspecified),8.42% (inactive)
4,COc1cccc(CN2CCC(C(=O)N3CCN(c4ccccc4F)CC3)CC2)c1,-8.97% (inactive)
5,CCOC(=O)c1cccc(NC(=O)N[C@@H](C)C(=O)OC)c1,-9.35% (inactive)
6,COc1ccc(-c2cn(-c3ccc(Br)cc3)c3[n+]2CCS3)cc1,5.88% (inactive)
7,CC(=O)c1ccc(-n2cc(-c3ccc(C(C)(C)C)cc3)[n+]3c2SCCC3)cc1,40.7% (inactive)
8,N#Cc1c(/N=C/C=C/c2ccccc2)sc2c1CCCC2,-4.34% (inactive)
9,Cc1cccc(OCC2=NS(=O)(=O)c3ccccc3N2)c1,-21.3% (inactive)
10,Cc1cc(C)nc(SCC(=O)Nc2nc(-c3ccccc3)c(-c3ccccc3)o2)n1,5.45% (inactive)
11,Cn1nnnc1SCC(=O)Nc1ccc(Oc2ccccc2)cc1,57.4% (inactive)
12,COc1ccc(NC(=O)CSc2nnnn2C)cc1,-5.32% (inactive)
13,Cn1nnnc1SCC(=O)Nc1ccccc1-c1ccccc1,36.5% (inactive)
14,CCCCOC(=O)c1ccc(NC(=O)CSc2nncn2C)cc1,53.2% (inactive)
15,CCOC(=O)c1ccc(NC(=O)CSc2nnnn2CCCO)cc1,68.7% (inactive)
16,CCOC(=O)c1oc2ccc(S(=O)(=O)Nc3ccc4c(c3)n(C)c(=O)n4C)cc2c1C,-1.98% (inactive)
17,O=C1CCCC2=C1C(c1ccsc1)CC(=O)N2c1ccccc1F (stereo unspecified),-5.2% (inactive)
18,CCN(CC)CCCNC(=O)c1ccccc1C,-9.77% (inactive)
19,O=C(c1ccccc1)N1CCC2(CC1)OCCO2,-4.39% (inactive)
20,CCN=C1SC(C(=O)Nc2cccc(Cl)c2)CC(=O)N1CC (stereo unspecified),2.07% (inactive)
21,O=C(c1cc2nc(-c3ccccc3)cc(-c3ccccc3)n2n1)N1CCCC1,-3% (inactive)
22,CN1CCN(C(=O)c2cc3nc(-c4ccccc4)cc(-c4ccccc4)n3n2)CC1,4.38% (inactive)
23,CCCCn1c(=O)c(CCC(=O)OCC(=O)NC(=O)NCCC(C)C)nc2ccccc21,-5.41% (inactive)
24,On1nnc2ccc(C(F)(F)F)cc21,0.915% (inactive)

row,SMILES,inhibition
1,S=C1NC2=C(CCCC2)C2(CCCCC2)N1,3.82% (inactive)
2,Cc1cccc(C)c1OCc1nc2ccccc2[nH]1,-5.31% (inactive)
3,N=c1n(CCN2CCOCC2)c2ccccc2n1CC(=O)c1ccc(Cl)c(Cl)c1,17.4% (inactive)
4,N=c1n(CCN2CCCCC2)c2ccccc2n1CC(O)c1ccc(Cl)c(Cl)c1 (stereo unspecified),57.5% (inactive)
5,Cc1ccc2nc(/C(C#N)=C/c3ccc(-c4cccc([N+](=O)[O-])c4)o3)[nH]c2c1,1.74% (inactive)
6,N#C/C(=C\c1ccc(OC(=O)c2ccc(Br)s2)cc1)c1nc2ccccc2[nH]1,66.1% (inactive)
7,Cc1ccc2nc(/C(C#N)=C\c3cc(O)ccc3[N+](=O)[O-])[nH]c2c1,-7.37% (inactive)
8,N#C/C(=C\c1ccc(OC(=O)c2cccs2)cc1)c1nc2ccccc2[nH]1,28.1% (inactive)
9,CN(Cc1nc(Cc2cccc(C(F)(F)F)c2)no1)C1CC(C)(C)NC(C)(C)C1,4.06% (inactive)
10,COc1ccc(C(=O)NCC(=O)OCC(=O)NCCC2=CCCCC2)cc1,1.25% (inactive)
11,CCN(CC)S(=O)(=O)c1ccc(-c2nnc(SCC(N)=O)n2CC)cc1,-3.31% (inactive)
12,CSc1ncc(CO)n1Cc1ccccc1,-4.14% (inactive)
13,O=C(O)c1ccc(CS(=O)(=O)Cc2ccccc2F)o1,-18.6% (inactive)
14,COc1ccc(-c2[nH]ncc2CN2CCCN(c3ccccc3)CC2)c(F)c1,-1.64% (inactive)
15,COc1ccc(-c2[nH]ncc2CN2CCN(c3ccc(F)cc3)CC2)cc1,-12.3% (inactive)
16,Cn1cnc([N+](=O)[O-])c1Nc1cccc(O)c1,-3.69% (inactive)
17,CC(=O)CSc1nc2ccc(Nc3nc(N4CCOCC4)nc(N4CCOCC4)n3)cc2s1,4.02% (inactive)
18,O=C(CSc1nc2ccc(Nc3nc(N4CCCC4)nc(N4CCCC4)n3)cc2s1)NCc1ccco1,68.7% (inactive)
19,COc1ccc(Nc2nc(NCc3ccco3)nc(N3CCOCC3)n2)cc1,-1.04% (inactive)
20,Cc1cccc(Nc2nc(NCc3ccco3)nc(N3CCOCC3)n2)c1,-1.15% (inactive)
21,O=C(Cn1c[n+](CC(=O)c2ccc([N+](=O)[O-])cc2)cn1)c1ccc([N+](=O)[O-])cc1,-5.51% (inactive) and -5.64% (inactive)
22,O=C(Cn1cc[n+](Cc2ccccc2)c1)c1ccc([N+](=O)[O-])cc1,14% (inactive)
23,Cc1ccc2oc(=O)c(/C=C(\O)c3ccccc3)nc2c1,-10.4% (inactive)
24,O=c1oc2ccccc2nc1/C=C(O)/C=C/c1ccc(F)cc1,63.9% (inactive)

row,SMILES,inhibition
1,Cc1ccc(/C(O)=C/c2nc3cc(C)ccc3oc2=O)cc1,16.9% (inactive)
2,O=c1oc2cc([N+](=O)[O-])ccc2nc1/C=C(\O)c1cccc(Br)c1,-3.89% (inactive)
3,Cc1ccc2oc(=O)c(/C=C(\O)c3cccs3)nc2c1,-2.1% (inactive)
4,Cc1ccc2oc(=O)c(/C=C(\O)c3sc(C)nc3C)nc2c1,-8.77% (inactive)
5,O=c1oc2cc([N+](=O)[O-])ccc2nc1/C=C(O)/C=C/c1ccccc1,-2.36% (inactive)
6,C/C(O)=C\c1nc2ccccc2oc1=O,75.9% (inactive)
7,C=CCc1cc(OC)ccc1OCCOCCN1CCc2ccccc2C1,6.94% (inactive)
8,COc1cccc(CNc2ccc(F)c(Cl)c2)c1,12.1% (inactive)
9,OCCC1CN(Cc2cccnc2)CCN1CCc1ccccc1 (stereo unspecified),-0.305% (inactive)
10,O=C(C[n+]1cc(-c2ccccc2)n2c1CCC2)c1cccs1,-2.31% (inactive)
11,O=C(C[n+]1cc(-c2ccc(F)cc2)n2c1CCC2)OCc1ccccc1,-9.6% (inactive)
12,Cc1ccc(-c2c[n+](CC(=O)c3cccs3)c3n2CCC3)cc1,18.1% (inactive)
13,O=C(C[n+]1cc(-c2ccccc2)n2c1CCCCC2)c1ccc(Cl)cc1,18.6% (inactive)
14,O=C(C[n+]1cc(-c2ccc(Cl)cc2)n2c1CCCCC2)c1ccccc1,-4.68% (inactive)
15,COc1ccc(-c2c[n+](CC(=O)N3c4ccccc4Sc4ccccc43)c3n2CCC3)cc1,78.6% (inactive)
16,O=C(C[n+]1cc(-c2ccc(F)cc2)n2c1CCC2)c1cccs1,0.03% (inactive)
17,O=C(C[n+]1cc(-c2ccccc2)n2c1CCC2)OCc1ccccc1,-7.15% (inactive)
18,O=C1CC(SCCc2nc3ccccc3[nH]2)C(=O)N1c1ccc(F)cc1 (stereo unspecified),-1% (inactive)
19,CS(=O)(=O)N(CC(=O)NC1CCCC1)Cc1ccc(Cl)cc1,-2.78% (inactive)
20,Cc1nc(Cl)c(C(=O)NC(C)(C)C)c(C)c1Cl,-4.14% (inactive)
21,COc1ccc(N2C(=O)CCC(C(=O)NCc3ccccn3)C2c2ccc(OC)c(OC)c2)cc1 (stereo unspecified),-14.1% (inactive)
22,CC(=O)N1CCN(c2ccc([N+](=O)[O-])cc2C=C2C(=O)NC(=O)NC2=O)CC1,7.44% (inactive)
23,CSc1nc2ccccc2n1CC(=O)Nc1ccccc1,-4.24% (inactive)
24,Cc1[nH]c2ccc(C(=O)OCCN(C)C)cc2c1C,-4.75% (inactive)
